This is an account of results in PubChem BioAssay (NCATS).

Test [1] is described as follows: AP1 Signaling Pathway (AID 357; active = well fitted curve in either direction with a large enough effect, not every such curve was filed as active;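 note: ME-180 reporter cells stimulated with EGF at its EC50 level; % is set by controls: 0 for no effect and ±100 for the full control effect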). Particulars: ME-180 AP-1-bla reporter, EGF-induced, beta-lactamase ratio, 5 h. The method in brief:
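Modulation of EGF-driven AP-1 transcription was assessed with a beta-lactamase reporter in ME-180 cells. Compound and EC50 EGF were co-incubated 5 hours at 37 °C before 2.5-hour CCF4 loading at room temperature and dual-emission reading.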

The target of test [2] is Cytochrome P450 1A2 (Homo sapiens) (UniProt P05177). As to the kind of experiment: p450-cyp1a2 (AID 410; calls by dose curve; note: potency is the fitted concentration of half-maximal effect;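 for activity change, negative = inhibition: -100% = full effect of reference inhibitor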). Particulars: recombinant CYP1A2, luciferin-ME demethylation, luminescence; series mostly up to 57 µM. The method in brief: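 Luminescent readout of luciferin formed from Luciferin-ME by human CYP1A2; data normalized against complete inhibition by 57 uM furafylline. Enzyme 20nM, substrate 100uM at Km, 100mM KPO4 buffer, 60 min reaction at room temperature.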

Test [3] can be described thus: NFAT Signaling Pathway (AID 444; active = well fitted curve in either direction with a large enough effect, not every such curve was filed as active;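 note: carbachol stimulus at about its EC50 of 1 µM final; % is set by controls: 0 for no effect and ±100 for the full control effect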). The following applies: Jurkat NFAT-bla M1, carbachol, beta-lactamase ratio, 5 h. The method in brief:
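Jurkat cells with NFAT-driven β-lactamase reporter and co-expressed M1 receptor, stimulated with carbachol (final 1 uM, ~EC50), compound titration, 5 h at 37 °C. CCF4 loaded 1 h at RT; 460/530 nm ratio gave %activity and AC50.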

Test [4] can be described thus: Stat Signaling Pathway (AID 446; active = well fitted curve in either direction with a large enough effect, not every such curve was filed as active;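 note: ME-180 cervical cancer cells given 40 pM IL-6 alongside compound; SIE-controlled beta-lactamase reporter measured as 460/530 nm FRET emission ratio; % is set by controls: 0 for no effect and ±100 for the full control effect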). Particulars: ME-180 SIE beta-lactamase reporter, IL-6 stimulated, 5 h. The method in brief:
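Reporter line: ME-180 cervical carcinoma, SIE-beta-lactamase. Treatment: compound with 40 pM IL-6, 5 hrs, 37 C, in low-serum OPTI-MEM with 10 mM HEPES pH 7.3. Detection: 460/530 nm fluorescence.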

In test [5] the target is Glucocorticoid receptor (Homo sapiens) (UniProt P04150). Kind of test: GR-GFP Redistribution (AID 450;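 active = compounds whose dose series gives a full or clear partial fitted curve of increased nuclear translocation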; note: potency is the fitted concentration of half-maximal effect). Particulars: U2OS GR-GFP nuclear translocation, laser cytometry, 2 h.
Test [6] shares this target. Kind of test: GR-EFC Redistribution (AID 451; calls by dose curve; note: potency is the fitted concentration of half-maximal effect). The following applies: CHO-K1 GR-EFC translocation, beta-gal luminescence, 2 h. The method in brief:
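CHO-K1 cells expressing nuclear EA and GR-ED fragments of b-gal; compounds titrated up to 46 uM final, 2 h at 37 C. GR nuclear translocation read as complemented b-gal luminescence after 1 h RT detection.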

In test [7] the target is Mitogen-activated protein kinase 10 (Mus musculus) (UniProt Q61831). As to the kind of experiment: JNK3 AlphaScreen Assay (AID 530; active = well fitted curve in either direction with a large enough effect, not every such curve was filed as active;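 note: kinase came from lysate of stimulated human HepG2 cells; signal reports phosphorylation of biotinylated GST-cJun 1-79 at Ser73 with 10 µM ATP; % is set by controls: 0 for no effect and ±100 for the full control effect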). Particulars: JNK3 lysate, c-Jun phosphorylation; series mostly up to 57.1 µM. The method in brief:
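Pre-activated (IL-1β/TNFα) JNK3 in HepG2 lysates phosphorylates biotin-GST-cJun(1-79), 10 uM ATP; anti-phospho-cJun(Ser73) AlphaScreen read at room temperature, pH 7.6 Tris buffer. Compounds pre-incubated 15 min as titrations.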
In general terms: Alpha assays give light when donor and acceptor beads are brought close together.

Test [8] deals with 3',5'-cyclic-AMP phosphodiesterase 4B (Homo sapiens) (UniProt Q07343). As to the kind of experiment: qHTS Assay for Inhibitors of PDE-IV (AID 607; active = well fitted activation curve with a large enough effect in the main read-out, with a control signal flat, not every such curve was filed as active; note: % of control where 0% means no effect). Particulars: HEK293 ACTOne CNG channel cells, membrane potential fluorescence; series mostly up to 22.9 µM. The method in brief:
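Cell-based read-out of cAMP via a modified cyclic nucleotide-gated channel and membrane potential dye (535/590 nm) in HEK293 cells expressing PDE4 endogenously. Compounds tested up to 22.9 uM final; 100 uM RO 20-1724 reference.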

The nature of test [9]: qHTS Assay for Lipid Storage Modulators (AID 1519; calls by dose curve). Particulars: Drosophila S3 cells, BODIPY lipid droplet/cell ratio, laser cytometry, cells loaded with oleic acid; for activity change, negative = inhibition: at 25.7 µM (top of the series). The method in brief:
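Cells seeded at 5,000 per well were treated with compounds over a concentration series and loaded with oleic acid (400 uM, as added). Lipid droplet fluorescence (488 nm excitation, 500-530 nm channel) was read by laser-scanning cytometry and normalized to 20 uM Triacsin C.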
A general note: In qHTS, concentration-response curves come from the screen itself.

Test [10] has as its target Ubiquitin carboxyl-terminal hydrolase 1 (Homo sapiens) (UniProt O94782). Kind of test: Inhibitors of USP1/UAF1: Pilot qHTS (AID 504865).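 Note: rhodamine fluorescence freed from ubiquitin-rhodamine substrate followed over time; top concentration of the series differs between compounds; % is set by controls: 0 for no effect and ±100 for the full control effect; nearly all actives have a fitted effect of over 35% in size.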 Particulars: purified USP1/UAF1, Ub-rhodamine cleavage fluorescence; series mostly up to 54.9 µM. In a few lines: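 USP1/UAF1 complex (1nM) preincubated with compound 15 min at room temperature, then Ub-Rho substrate (150nM final) added. Fluorescence read kinetically at 480/540 nm, 6 reads every 60 seconds. Buffer: 50mM HEPES pH 7.8, 0.5mM EDTA, 0.1 mg/ml BSA, 1mM TCEP, 0.01% Tween-20.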

Test [11] concerns the target Pyruvate kinase (Leishmania mexicana) (UniProt Q27686). As to the kind of experiment: qHTS Validation Assay for Inhibitors of Leishmania Mexicana Pyruvate Kinase (AID 945).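 Note: 0% = DMSO only neutral control wells.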 Particulars: purified L. mexicana pyruvate kinase, enzyme activity, E451W mutant enzyme; series mostly up to 57.5 µM. In a few lines: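 qHTS eight-point titrations against 0.2 nM LmPYK (E451W) in imidazole buffer pH 7.2 with 0.5 mM PEP, 0.1 mM ADP; 1 h, room temperature. Readout: PKLight luminescence, normalized to neutral DMSO wells.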

In test [12] the target is Alpha-galactosidase A (Homo sapiens) (UniProt P06280). As to the kind of experiment: Counterscreen for Glucocerebrosidase Inhibitors: qHTS Assay for Human alpha-Galactosidase at pH 4.5 (AID 992). Note: 0% is about no effect. The following applies: purified enzyme, fluorogenic substrate; series mostly up to 76.9 µM. In a few lines:
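Quantitative HTS: compounds tested from 0.7 nM up to 77 uM against 2 nM enzyme with 80 uM 4-MU alpha-D-galactopyranoside. The 20 min room-temperature reaction is stopped with 1M NaOH/1M glycine, pH 10.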
(In general: The purpose of a counterscreen is to sort out artefacts and off-target activity.)

Test [13] addresses alpha-glucosidase (Oryza sativa, rice) (UniProt Q653V4). Kind of test: Counterscreen for Glucocerebrosidase Inhibitors: qHTS Assay for Rice alpha-Glucosidase at pH 5.0 (AID 997).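 Note: 0% = full activity with enzyme and -100% = basal without enzyme.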 Particulars: rice alpha-glucosidase enzyme activity; series mostly up to 76.9 µM. The method in brief: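 Rice alpha-glucosidase (4 nM final) with 400 uM 4-methylumbelliferyl-alpha-D-glucopyranoside in citrate buffer pH 5.0, 20 min at room temperature, stopped at pH 10; fluorescence 365/440 nm, compounds 0.7 nM–77 uM, AC50 from Hill fits.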

Test [14] has as its target ATP-dependent 6-phosphofructokinase (Trypanosoma brucei brucei) (UniProt O15648). Kind of test: qHTS Assay to Find Inhibitors of T. brucei phosphofructokinase: hit validation (AID 492961). The following applies: T. brucei PFK, ADP-Glo luminescence; series mostly up to 24.3 µM. In a few lines: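 Compounds titrated; %activity normalized to 0x and 1x enzyme controls, curve-fitted. Readout: ADP-Glo luminescence after 45 min room-temperature reaction of 1.25 nM PFK, 0.1 mM ATP, 0.5 mM F6P, pH 8.0.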

The target of test [15] is Luciferin 4-monooxygenase (Photinus pyralis) (UniProt P08659). As to the kind of experiment: Biochemical firefly luciferase enzyme assay for NPC (AID 624030).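 Note: purified P. pyralis luciferase at 10 nM with luciferin and ATP substrate; 0% = DMSO and -100% = full luciferase inhibition by PTC124 control; nearly all actives have a fitted effect of over 70% in size.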 Particulars: purified P. pyralis luciferase, luminescence, 5 min; series mostly up to 58.6 µM. The method in brief: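 Purified P. pyralis luciferase at 10 nM in 50 mM Tris Acetate (final), luminescence read within 5 minutes of enzyme addition to compounds. Activity normalised to PTC124 versus DMSO; concentration-response curves classed by r2, magnitude and activity.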

Test [16] in a line: qHTS profiling for inhibitors of Plasmodium falciparum proliferation (AID 504749).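 Note: 0% = DMSO vehicle and full inhibition = artemisinin control; nearly all actives have a fitted effect of over 60% in size.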 Particulars: P. falciparum in erythrocytes, SYBR Green DNA, 72 h. The method in brief: (§1)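 P. falciparum-infected erythrocytes (0.3% parasitemia, 2.5% hematocrit) incubated with compound 72 h at 37 C, 5% CO2. Parasite DNA detected by SYBR Green after lysis, overnight at room temperature; normalised to 0.29 uM artemisinin and DMSO.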

Test [17] has as its system AS120. The description is as above. The following applies: P. falciparum in erythrocytes, SYBR Green DNA, 72 h; series mostly up to 28.7 µM. In a few lines:
as §1

Test [18] relates to CP238. The test is described as above. Particulars: P. falciparum in erythrocytes, SYBR Green DNA, 72 h; series mostly up to 12.8 µM. In a few lines: as §1
Test [19] has as its system CP265. Described as above. Particulars: P. falciparum in erythrocytes, SYBR Green DNA, 72 h; series mostly up to 12.8 µM. In a few lines: as §1
Test [20] has as its system FAB9. The description is as above. Particulars: P. falciparum in erythrocytes, SYBR Green DNA, 72 h; series mostly up to 12.8 µM. The method in brief: as §1
Setting [21] is: measured here: cell count channel max response.
Setting [22] is: measured here: lipid channel max response.
[23] abbreviates: at 28.7 µM (top of the series), parasite line A.
Where [24] appears, read: at 28.7 µM (top of the series), parasite line B.
The mark [25] stands for this setting: at 7.69 µM (top of the series) unless noted.

Where “and” joins values, the source holds several entries; their conditions need not be identical. Identical values can stand only once. Records with an inconclusive call do not appear. Calls of active or inactive are those of the source. Unless noted, calls come from the whole dose curve; as a rule, active = well fitted curve in the direction sought with a large enough effect; inconclusive = small, poorly fitted or top-dose-only effect, or another doubt; inactive = no such curve, though single readings can be large; an effect the other way counts as inactive or inconclusive.

Sequence of ATP-dependent 6-phosphofructokinase (Trypanosoma brucei brucei) (O15648 whole entry, looked up): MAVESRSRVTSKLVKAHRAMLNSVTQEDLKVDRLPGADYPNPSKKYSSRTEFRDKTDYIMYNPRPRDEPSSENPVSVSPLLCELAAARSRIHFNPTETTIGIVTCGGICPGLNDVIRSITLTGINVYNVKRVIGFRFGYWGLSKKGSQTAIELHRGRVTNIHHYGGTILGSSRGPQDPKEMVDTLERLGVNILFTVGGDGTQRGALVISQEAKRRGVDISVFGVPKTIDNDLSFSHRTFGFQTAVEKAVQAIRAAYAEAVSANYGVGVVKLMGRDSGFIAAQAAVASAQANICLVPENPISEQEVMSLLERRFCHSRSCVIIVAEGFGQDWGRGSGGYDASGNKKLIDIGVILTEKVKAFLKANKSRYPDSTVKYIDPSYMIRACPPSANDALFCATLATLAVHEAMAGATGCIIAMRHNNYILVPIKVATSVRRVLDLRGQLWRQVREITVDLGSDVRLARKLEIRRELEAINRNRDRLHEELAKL
Sequence of Luciferin 4-monooxygenase (Photinus pyralis) (P08659 whole entry, looked up): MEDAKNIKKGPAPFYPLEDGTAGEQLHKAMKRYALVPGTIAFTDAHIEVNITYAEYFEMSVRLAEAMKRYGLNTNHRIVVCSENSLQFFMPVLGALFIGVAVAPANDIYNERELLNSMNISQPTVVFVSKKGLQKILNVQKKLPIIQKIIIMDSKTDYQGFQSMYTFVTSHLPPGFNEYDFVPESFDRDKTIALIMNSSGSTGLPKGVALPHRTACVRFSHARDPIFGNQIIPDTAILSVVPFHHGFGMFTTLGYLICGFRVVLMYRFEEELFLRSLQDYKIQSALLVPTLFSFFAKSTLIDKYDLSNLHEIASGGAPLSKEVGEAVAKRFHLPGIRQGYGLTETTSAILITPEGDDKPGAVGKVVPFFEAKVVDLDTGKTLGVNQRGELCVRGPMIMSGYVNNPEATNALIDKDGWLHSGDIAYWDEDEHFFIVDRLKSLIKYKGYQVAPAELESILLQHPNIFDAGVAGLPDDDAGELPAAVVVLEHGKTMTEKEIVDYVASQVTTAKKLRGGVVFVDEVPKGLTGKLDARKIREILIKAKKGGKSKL
Sequence of Ubiquitin carboxyl-terminal hydrolase 1 (Homo sapiens) (O94782 whole entry, looked up): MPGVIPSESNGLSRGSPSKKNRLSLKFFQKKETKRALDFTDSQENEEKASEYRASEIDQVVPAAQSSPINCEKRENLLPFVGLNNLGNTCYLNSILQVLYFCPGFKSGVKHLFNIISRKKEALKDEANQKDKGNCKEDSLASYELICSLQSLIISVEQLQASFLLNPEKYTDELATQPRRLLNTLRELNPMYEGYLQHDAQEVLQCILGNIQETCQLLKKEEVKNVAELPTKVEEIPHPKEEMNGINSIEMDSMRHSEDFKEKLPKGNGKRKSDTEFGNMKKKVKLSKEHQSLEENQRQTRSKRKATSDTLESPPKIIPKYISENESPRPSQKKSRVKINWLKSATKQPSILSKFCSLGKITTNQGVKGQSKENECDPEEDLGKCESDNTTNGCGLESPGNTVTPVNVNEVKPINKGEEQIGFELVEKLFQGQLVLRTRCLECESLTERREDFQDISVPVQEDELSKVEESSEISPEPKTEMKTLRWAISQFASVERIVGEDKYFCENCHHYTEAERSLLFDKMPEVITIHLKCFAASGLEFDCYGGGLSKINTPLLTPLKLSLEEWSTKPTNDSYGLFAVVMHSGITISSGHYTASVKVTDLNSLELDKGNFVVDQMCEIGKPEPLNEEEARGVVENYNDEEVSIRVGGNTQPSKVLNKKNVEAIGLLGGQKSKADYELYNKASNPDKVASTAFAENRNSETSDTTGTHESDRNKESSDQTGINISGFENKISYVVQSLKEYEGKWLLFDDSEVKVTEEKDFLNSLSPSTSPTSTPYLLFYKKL
Sequence of Cytochrome P450 1A2 (Homo sapiens) (P05177 whole entry, looked up): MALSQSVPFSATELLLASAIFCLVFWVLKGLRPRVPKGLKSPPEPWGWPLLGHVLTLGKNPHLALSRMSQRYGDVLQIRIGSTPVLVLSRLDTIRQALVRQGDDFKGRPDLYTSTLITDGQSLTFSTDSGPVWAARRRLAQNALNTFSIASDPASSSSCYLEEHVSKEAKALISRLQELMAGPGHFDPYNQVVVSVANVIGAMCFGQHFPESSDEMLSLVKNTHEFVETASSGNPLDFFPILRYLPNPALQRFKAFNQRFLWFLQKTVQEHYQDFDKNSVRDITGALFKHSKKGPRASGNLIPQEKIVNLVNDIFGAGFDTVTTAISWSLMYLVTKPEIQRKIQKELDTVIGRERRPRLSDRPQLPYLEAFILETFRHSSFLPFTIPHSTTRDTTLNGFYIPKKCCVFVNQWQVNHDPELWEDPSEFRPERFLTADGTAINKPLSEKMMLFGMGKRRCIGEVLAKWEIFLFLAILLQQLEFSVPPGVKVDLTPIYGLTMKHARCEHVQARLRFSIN
Sequence of Glucocorticoid receptor (Homo sapiens) (P04150 whole entry, looked up): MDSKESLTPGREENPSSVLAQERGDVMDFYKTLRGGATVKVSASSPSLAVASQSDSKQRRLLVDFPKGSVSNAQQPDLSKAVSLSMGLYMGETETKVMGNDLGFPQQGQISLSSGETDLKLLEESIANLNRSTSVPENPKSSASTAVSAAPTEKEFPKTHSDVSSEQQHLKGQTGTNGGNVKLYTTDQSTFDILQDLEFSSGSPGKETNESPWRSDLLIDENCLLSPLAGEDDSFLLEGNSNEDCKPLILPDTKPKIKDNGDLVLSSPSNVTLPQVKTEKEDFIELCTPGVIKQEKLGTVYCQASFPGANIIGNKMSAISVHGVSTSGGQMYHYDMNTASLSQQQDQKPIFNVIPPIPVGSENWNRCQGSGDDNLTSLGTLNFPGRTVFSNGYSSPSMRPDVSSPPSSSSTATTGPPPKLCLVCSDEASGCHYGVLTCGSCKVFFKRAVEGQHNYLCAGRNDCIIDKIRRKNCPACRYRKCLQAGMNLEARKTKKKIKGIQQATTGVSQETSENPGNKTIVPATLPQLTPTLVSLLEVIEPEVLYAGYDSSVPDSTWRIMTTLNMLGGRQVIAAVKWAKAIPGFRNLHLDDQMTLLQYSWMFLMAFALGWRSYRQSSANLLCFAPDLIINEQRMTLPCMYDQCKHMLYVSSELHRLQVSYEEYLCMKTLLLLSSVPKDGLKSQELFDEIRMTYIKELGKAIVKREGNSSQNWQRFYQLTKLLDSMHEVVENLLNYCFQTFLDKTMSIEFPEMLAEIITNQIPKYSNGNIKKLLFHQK
Sequence of 3',5'-cyclic-AMP phosphodiesterase 4B (Homo sapiens) (Q07343 whole entry, looked up): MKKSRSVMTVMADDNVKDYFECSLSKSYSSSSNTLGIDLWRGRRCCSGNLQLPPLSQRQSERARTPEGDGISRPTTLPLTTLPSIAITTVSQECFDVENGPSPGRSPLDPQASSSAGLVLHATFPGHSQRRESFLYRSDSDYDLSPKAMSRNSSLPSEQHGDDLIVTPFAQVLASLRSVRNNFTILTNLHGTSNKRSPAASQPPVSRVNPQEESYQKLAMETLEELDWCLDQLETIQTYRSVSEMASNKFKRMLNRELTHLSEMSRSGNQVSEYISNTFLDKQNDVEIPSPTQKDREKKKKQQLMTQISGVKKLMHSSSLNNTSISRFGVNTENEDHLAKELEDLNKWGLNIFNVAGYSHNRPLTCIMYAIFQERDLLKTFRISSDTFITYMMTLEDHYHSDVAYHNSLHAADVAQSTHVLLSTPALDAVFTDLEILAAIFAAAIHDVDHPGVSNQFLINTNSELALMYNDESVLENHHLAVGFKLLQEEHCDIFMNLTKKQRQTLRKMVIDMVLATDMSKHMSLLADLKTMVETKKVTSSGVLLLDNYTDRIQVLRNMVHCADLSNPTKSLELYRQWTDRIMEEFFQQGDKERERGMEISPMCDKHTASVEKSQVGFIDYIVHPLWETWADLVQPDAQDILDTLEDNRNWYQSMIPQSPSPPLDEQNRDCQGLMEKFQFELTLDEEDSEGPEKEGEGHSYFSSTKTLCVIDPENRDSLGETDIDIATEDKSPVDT
Sequence of Pyruvate kinase (Leishmania mexicana) (Q27686 2-499 E452W): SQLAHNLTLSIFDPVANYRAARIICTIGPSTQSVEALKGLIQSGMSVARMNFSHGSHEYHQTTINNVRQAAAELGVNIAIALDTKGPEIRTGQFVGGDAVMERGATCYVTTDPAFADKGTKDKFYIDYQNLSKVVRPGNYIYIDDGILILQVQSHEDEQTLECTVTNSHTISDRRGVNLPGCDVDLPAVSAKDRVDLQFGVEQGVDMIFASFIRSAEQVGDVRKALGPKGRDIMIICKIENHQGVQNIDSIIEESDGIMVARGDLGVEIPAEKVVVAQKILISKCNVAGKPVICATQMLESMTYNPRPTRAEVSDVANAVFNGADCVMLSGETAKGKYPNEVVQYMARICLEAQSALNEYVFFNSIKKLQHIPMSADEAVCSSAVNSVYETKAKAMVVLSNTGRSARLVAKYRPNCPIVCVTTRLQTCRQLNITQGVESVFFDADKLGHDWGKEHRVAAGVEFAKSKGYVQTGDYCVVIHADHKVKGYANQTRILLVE
Sequence of Alpha-galactosidase A (Homo sapiens) (P06280 whole entry, looked up): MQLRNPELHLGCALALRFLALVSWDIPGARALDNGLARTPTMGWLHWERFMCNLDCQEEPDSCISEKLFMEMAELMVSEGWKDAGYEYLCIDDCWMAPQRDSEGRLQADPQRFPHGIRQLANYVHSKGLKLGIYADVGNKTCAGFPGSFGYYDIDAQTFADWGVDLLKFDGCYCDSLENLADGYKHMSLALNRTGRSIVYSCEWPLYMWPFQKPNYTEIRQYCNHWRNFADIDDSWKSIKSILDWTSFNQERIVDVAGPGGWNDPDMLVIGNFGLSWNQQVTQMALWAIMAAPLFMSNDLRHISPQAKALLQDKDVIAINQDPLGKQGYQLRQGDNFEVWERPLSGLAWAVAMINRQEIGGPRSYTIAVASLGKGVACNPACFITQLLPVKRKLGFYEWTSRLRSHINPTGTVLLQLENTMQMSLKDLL

With `C[C@@]12CC[C@@H]3c4ccc(O)cc4CC[C@H]3[C@H]1CC[C@H]2O`, the activity change, negative = inhibition in [1] (at 17.2 µM (top of the series)) was -5.6% (inactive); in test [1] (at 38 µM (top of the series)) it was -13.9% (inactive); in test [3] (at 17.2 µM (top of the series)), -19.1% (inactive); in [3] (at 38 µM (top of the series)) it was -4.36% (inactive); in [9], -0.875% (inactive). The Potency in test [2] is 10 µM (active) and 5.01 µM (active); in test [5], > 46 µM (inactive) and > 20.6 µM (inactive); in test [6], > 46 µM (inactive) and > 20.6 µM (inactive). Moreover, the activity, negative = inhibition was -28.8% (inactive) in [4] (at 17.2 µM (top of the series)) and -19.1% (inactive) in test [4] (at 38 µM (top of the series)). Besides, the Potency result in [7], in test [8] and in [10] was “inactive” in each case. Further, the results for the max response in [9] (setting [21]) and in test [9] (setting [22]) were -11.7% and -11.1%, respectively.
As to `N[C@@H](CO)C(=O)NNCc1ccc(O)c(O)c1O`, the activity change, negative = inhibition in test [1] (at 17.2 µM (top of the series)) was 2.07% (inactive); in test [1] (at 38 µM (top of the series)), 14.8% (inactive); in test [3] (at 17.2 µM (top of the series)) it was -8.03% (inactive); in test [3] (at 38 µM (top of the series)) it was -7.62% (inactive); in test [9], -1.23% (inactive). Moreover, the Potency entry in test [2], in test [8], in test [10], in [17], in test [18] and in test [19] was “inactive” throughout. For the same compound, in [20], the Potency entry was “inactive”. Further, the activity, negative = inhibition in test [4] (at 17.2 µM (top of the series)) is -0.902% (inactive); in test [4] (at 38 µM (top of the series)), 4.31% (inactive); in test [16] (setting [23]), 21.9% (inactive); in test [16] (setting [24]), 19.7% (inactive). Besides, the compound was called inactive in test [11], in test [12], in test [13], in [14] and in test [15]. The max response is -4.75% in test [9] (setting [21]) and -6.43% in test [9] (setting [22]).
Take `CC(C)(C)NC[C@H](O)c1cc(O)cc(O)c1`: the activity change, negative = inhibition was -14.7% (inactive) in test [1] (at 17.2 µM (top of the series)); -8.4% (inactive) in [1] (at 38 µM (top of the series)); -10.3% (inactive) in [3] (at 17.2 µM (top of the series)); 0.832% (inactive) in test [3] (at 38 µM (top of the series)); -2.66% (inactive) in [9]. In addition, the Potency result in [2], in [7], in test [8], in [17], in test [18] and in test [19] was “inactive” in each case. Besides, the Potency entry in test [20] is “inactive”. Besides, the activity, negative = inhibition in test [4] (at 17.2 µM (top of the series)) is -0.828% (inactive); in test [4] (at 38 µM (top of the series)) it was 3.91% (inactive); in test [16] (setting [23]), -9.2% (inactive); in test [16] (setting [24]), -17.1% (inactive). In addition, the compound was classed as inactive in test [11], in test [12], in test [13], in test [14] and in test [15]. The max response is 8% in test [9] (setting [21]) and 4.68% in test [9] (setting [22]).
Consider `CC1(C)O[C@@H]2C[C@H]3[C@H]4C[C@H](F)C5=CC(=O)C=C[C@@]5(C)[C@@H]4[C@H](O)C[C@]3(C)[C@]2(C(=O)CO)O1`, for which the activity change, negative = inhibition in test [1] (setting [25]) was 21.4% [at 17.2 µM] (inactive); in [3] (setting [25]), -5.12% [at 17.2 µM] (inactive); in test [9], -4.94% (inactive). The Potency result in test [2], in test [8], in test [10], in test [17], in test [18] and in [19] was “inactive” each time. In [20], the Potency entry was “inactive”. In addition, the activity, negative = inhibition was -5.69% [at 17.2 µM] (inactive) in [4] (setting [25]); -1.94% (inactive) in [16] (at 12.8 µM (top of the series), parasite line A); 13.2% (inactive) in test [16] (at 12.8 µM (top of the series), parasite line B). Moreover, the Potency was 3.95 nM (active) in test [5] and 4.85 nM (active) in [6]. Moreover, the max response is -24% in test [9] (setting [21]) and -28.6% in test [9] (setting [22]). Moreover, the call in test [14] and in test [15] was inactive.
